A number with no mark means an inactive call. Records with an inconclusive call do not appear. Active and inactive are the calls of the source. Unless noted, the call rests on the fitted dose curve; in most records, active means well fitted curve in the direction sought with a large enough effect in the repeat runs; inconclusive means weak or mixed curves; inactive means no such curve, though single readings can be large; an effect the other way counts as inactive or inconclusive.

Data on 13 compounds can be found in PubChem BioAssay (Tox21).

Test [1] can be described thus: qHTS assay to identify small molecule agonists of the TGF-beta/Smad signaling pathway - cell viability counter screen (AID 1346829). Further: top concentration of the series differs between compounds; nearly all actives have a fitted effect of over 45% in size. The method in brief: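 Same-well cytotoxicity: CellTiter-Glo added after the 2 hr room-temperature beta-lactamase substrate step, luminescence measured 30 min later; cells had 5 hr of compound at 37 C.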
(Quantitative high-throughput screening tests each substance at several concentrations.)

A short description of test [2]: qHTS assay to identify small molecule agonists of the TGF-beta/Smad signaling pathway (AID 1346859; active means well fitted activation curve with a large enough effect in the signal ratio in the repeat runs, not every such curve was filed as active; the % refers to the signal ratio; further: series mostly up to about 77 µM). Put shortly: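 HEK 293T cells stably carrying a beta-lactamase reporter driven by the Smad binding element were seeded overnight, exposed to DMSO-dissolved compounds for 5 hr at 37 C, 5% CO2, then loaded with FRET substrate for 2 hr at room temperature.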
Test [3] deals with Thyrotropin-releasing hormone receptor (Homo sapiens) (UniProt P34981). As to the kind of experiment: qHTS assay to identify small molecule antagonists of the thyrotropin-releasing hormone receptor (TRHR) signaling pathway (AID 1346877; active means well fitted inhibition curve with a large enough effect in the repeat runs, not every such curve was filed as active; further: series mostly up to about 51 µM). Put shortly: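 Antagonism is measured as suppression of the calcium response to 1 nM TRH in TRHR-HEK293 cells that have been dye-loaded for 2 h at 37 °C after overnight plating. Each compound is tested at 15 concentrations in triplicate.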

For test [4] the target is unchanged. As to the kind of experiment: qHTS assay to identify small molecule agonists of the thyrotropin-releasing hormone receptor (TRHR) signaling pathway (AID 1346891; calls by dose curve; further: series mostly up to about 58 µM). The method in brief: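 TRHR-expressing HEK293 cells were plated 18 h at 37 °C/5% CO2, loaded with calcium dye 2 h at 37 °C, then given compound in DMSO; fluorescence was read kinetically for 3 min at 1 s intervals.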

Test [5] in a line: Human pregnane X receptor (PXR) small molecule agonists, qHTS cell viability counter screen (AID 1346977). Further: nearly all actives have a fitted effect of over 50% in size. Further: potency means the concentration at half of the fitted maximal effect. The method in brief:
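PXR-Luc HepG2 cells in medium with 5% charcoal-stripped FBS were pre-incubated 5hr, then exposed to compounds for 24hr at 37C. Viability was read in the same wells by CellTiter-Fluor fluorescence, reagent added after 23hr with a 1hr incubation.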

Test [6] is described as follows: Caspase-3/7 induction in HepG2 cells by small molecules, qHTS assay (AID 1346978). Further: nearly all actives have a fitted effect of over 15% in size. Put shortly:
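Wild-type HepG2 cells (2,000/well) were settled 5 h at 37 C, 5% CO2, then exposed to compounds in DMSO for 17 h. Caspase-3/7 activity was read by luminescence 30 min after adding Caspase-Glo 3/7 reagent at room temperature.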

The nature of test [7]: Caspase-3/7 induction in CHO-K1 cells by small molecules, qHTS cell viability counter screen (AID 1346979). Further: nearly all actives have a fitted effect of over 35% in size. Further: potency means the concentration at half of the fitted maximal effect. The method in brief: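 Wild-type CHO-K1 cells were seeded at 1,500 per well, rested 5hr at 37 C, then exposed to compounds in DMSO. After 16hr, CellTiter-Fluor reagent was added and fluorescence read 1hr later as the viability measure.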
The nature of test [8]: Caspase-3/7 induction in HepG2 cells by small molecules, qHTS cell viability counter screen (AID 1346981). Further: series mostly up to about 92 µM; nearly all actives have a fitted effect of over 30% in size. Put shortly: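 Cell viability is measured as a cytotoxicity counter screen alongside the Caspase-Glo 3/7 readout in identical wells. Wild-type HepG2 cells are treated with test compounds for 16 hr at 37 C before CellTiter-Fluor addition and a 1-hr incubation.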
The target of test [9] is Voltage-gated inwardly rectifying potassium channel KCNH2 (Homo sapiens) (UniProt Q12809). As to the kind of experiment: Human Ether-a-go-go-Related Gene (hERG) channel small molecule antagonists: fluorescence cell-based qHTS assay (AID 1671200).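 Further: hERG-expressing U2OS cells given a thallium stimulus after FluxOR II dye loading; series mostly up to about 77 µM; nearly all actives have a fitted effect of over 50% in size.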 Put shortly: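 U2OS cells expressing the channel were plated at 1000 cells/well, incubated overnight at 37 C, then loaded with FluxOR II thallium-sensitive dye for 1 h at room temperature in the dark, with a further 10 min at room temperature before stimulation.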
On the technique in general: Block of hERG is tested as a sign of cardiac risk.

The nature of test [10]: Caspase-3/7 induction in CHO-K1 cells by small molecules, qHTS assay (AID 1346980). Further: nearly all actives have a fitted effect of over 15% in size. The method in brief:
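Wild-type cells were seeded at 1,500 per well and settled 5 hr at 37 C, 5% CO2, then exposed to DMSO-dissolved compounds for 17 hr. Caspase-Glo 3/7 reagent was added, and luminescence was read after 30min at room temperature.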

For test [11], the target named is Nuclear receptor subfamily 1 group I member 2 (Homo sapiens) (UniProt O75469). Kind of test: Human pregnane X receptor (PXR) small molecule agonists, qHTS assay (AID 1346982). Further: nearly all actives have a fitted effect of over 35% in size. Further: potency means the concentration at half of the fitted maximal effect. Put shortly:
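Cells: HepG2 stably carrying PXR-Luc. Medium held 5% charcoal-stripped FBS. Compounds in DMSO added after 5 hr plating, incubated 24 hr, then luminescence quantified with ONE-Glo.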

The target of test [12] is Cytochrome P450 2D6 (Homo sapiens) (UniProt P10635). As to the kind of experiment: Cytochrome P450 Family 2 Subfamily D Member 6 (CYP2D6) small molecule antagonists: luciferase reporter qHTS assay (AID 1671196). Further: nearly all actives have a fitted effect of over 50% in size. Further: potency means the concentration at half of the fitted maximal effect. The method in brief: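 Enzyme and proluciferin substrate were first combined with test chemical for 10 min at room temperature. Adding NADPH regeneration solution started a 1 h reaction, stopped with luciferin detection reagent and read by luminescence 20 min later.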

The target of test [13] is Cytochrome P450 2C19 (Homo sapiens) (UniProt P33261). Kind of test: Cytochrome P450 Family 2 Subfamily C Member 19 (CYP2C19) small molecule antagonists: luciferase reporter qHTS assay (AID 1671197). Further: nearly all actives have a fitted effect of over 65% in size. Further: potency means the concentration at half of the fitted maximal effect. The method in brief: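 Quantitative high-throughput screen of the Tox21 library using CYP2C19 with proluciferin substrate. Reaction: NADPH regeneration, 37C, 1 h, after 10 min compound preincubation at room temperature. Readout: luminescence.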

For test [14], the target named is Cytochrome P450 2C9 (Homo sapiens) (UniProt P11712). Kind of test: Cytochrome P450 Family 2 Subfamily C Member 9 (CYP2C9) small molecule antagonists: luciferase reporter qHTS assay (AID 1671198). Further: nearly all actives have a fitted effect of over 50% in size. Further: potency means the concentration at half of the fitted maximal effect. The method in brief:
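CYP2C9 activity was measured with a P450-Glo proluciferin substrate. Enzyme–substrate mix was held with compound for 10 min at room temperature, then NADPH regeneration solution was added for 1 h at 37C. Luciferin product was read as luminescence.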

Test [15] concerns the target Cytochrome P450 3A4 (Homo sapiens) (UniProt P08684). As to the kind of experiment: Cytochrome P450 Family 3 Subfamily A Member 4 (CYP3A4) small molecule antagonists: luciferase reporter qHTS assay (AID 1671201). The method in brief:
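P450-Glo CYP3A4 system with proluciferin substrate; compounds preincubated 10 min RT with enzyme-substrate mix, then NADPH regeneration added for 1 h RT. Detection reagent 20 min, luminescence read as relative luminescence units.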
(In general: A reporter such as luciferase makes a cellular process visible.)

In test [16] the target is Cytochrome P450 1A2 (Homo sapiens) (UniProt P05177). Kind of test: Cytochrome P450 Family 1 Subfamily A Member 2 (CYP1A2) small molecule antagonists: luciferase reporter qHTS assay (AID 1671199). Further: nearly all actives have a fitted effect of over 50% in size. Further: potency means the concentration at half of the fitted maximal effect. The method in brief:
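Compounds were incubated with CYP1A2 and a luminogenic proluciferin substrate for 10 min at room temperature before the reaction was started with NADPH regeneration solution. After 1 h, detection reagent was added and light output, proportional to CYP activity, was recorded.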

In test [17] the target is Nuclear receptor subfamily 1 group I member 2 (Rattus norvegicus) (UniProt Q9R1A7). Kind of test: Rat pregnane X receptor (rPXR) activation by small molecules, qHTS assay (AID 1346983). Further: nearly all actives have a fitted effect of over 20% in size. The following applies: rPXR luciferase reporter cells, One-Glo luminescence, 24 h; max activation: hits give high values. Put shortly:
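Cell-based rPXR luciferase reporter assay, 2,000 cells per well, rested 5hr at 37 C before compound addition in DMSO, then 24 hr at 37 C. One-Glo reagent was added and luminescence read after 30 min at room temperature.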

Test [18] deals with Nuclear receptor subfamily 1 group I member 2 (Homo sapiens) (UniProt O75469). As to the kind of experiment: CYP3A4 induction through human pregnane X receptor (PXR) by small molecules, qHTS assay (AID 1346984). Further: nearly all actives have a fitted effect of over 40% in size. The method in brief:
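Quantitative HTS in DPX-2 cells, i.e. HepG2 transfected with PXR response element and CYP3A4-promoter luciferase. Compounds in DMSO incubated 24hr at 37C; then P450-Glo CYP3A4 substrate, 3uM final, 3hr; One-Glo luminescence.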

Test [19] has the same target. As to the kind of experiment: Human pregnane X receptor (PXR) activation by small molecules, qHTS assay (AID 1346985). Further: nearly all actives have a fitted effect of over 40% in size. The method in brief:
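DPX-2 cells (HepG2 co-transfected with a PXR response element and a CYP3A4-promoter luciferase construct) were seeded at 2,000 per well, rested 5 hr at 37C, then exposed to DMSO-dissolved compounds for 24 hr. Activation was read as luciferase luminescence.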
On the % scale 0 is the no-effect control and ±100 the full control effect.

Sequence of Thyrotropin-releasing hormone receptor (Homo sapiens) (P34981 whole entry, looked up): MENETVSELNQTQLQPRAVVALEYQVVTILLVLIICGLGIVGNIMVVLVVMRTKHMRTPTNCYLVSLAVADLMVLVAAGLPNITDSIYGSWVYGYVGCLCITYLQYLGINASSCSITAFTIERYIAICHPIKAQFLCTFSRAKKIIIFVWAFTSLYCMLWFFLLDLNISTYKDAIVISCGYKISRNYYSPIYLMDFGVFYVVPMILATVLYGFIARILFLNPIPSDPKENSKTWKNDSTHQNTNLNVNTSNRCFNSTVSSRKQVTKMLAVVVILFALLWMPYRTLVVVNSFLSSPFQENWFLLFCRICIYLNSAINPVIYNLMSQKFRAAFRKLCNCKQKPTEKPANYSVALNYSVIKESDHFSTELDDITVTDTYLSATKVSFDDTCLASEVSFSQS
Sequence of Cytochrome P450 3A4 (Homo sapiens) (P08684 whole entry, looked up): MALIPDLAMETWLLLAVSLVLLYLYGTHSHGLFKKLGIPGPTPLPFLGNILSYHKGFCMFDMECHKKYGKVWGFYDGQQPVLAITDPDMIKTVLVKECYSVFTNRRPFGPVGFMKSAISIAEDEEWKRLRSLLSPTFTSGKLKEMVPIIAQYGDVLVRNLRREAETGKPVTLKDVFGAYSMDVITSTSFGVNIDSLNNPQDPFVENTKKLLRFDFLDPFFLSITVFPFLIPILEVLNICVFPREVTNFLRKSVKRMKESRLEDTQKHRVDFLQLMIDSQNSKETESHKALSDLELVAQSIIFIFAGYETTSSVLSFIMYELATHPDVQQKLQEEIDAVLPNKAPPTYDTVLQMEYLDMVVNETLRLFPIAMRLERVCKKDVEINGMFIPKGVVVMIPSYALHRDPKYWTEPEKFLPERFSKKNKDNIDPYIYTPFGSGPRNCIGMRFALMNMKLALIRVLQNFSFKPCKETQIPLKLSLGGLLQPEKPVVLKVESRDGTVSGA
Sequence of Cytochrome P450 2D6 (Homo sapiens) (P10635 whole entry, looked up): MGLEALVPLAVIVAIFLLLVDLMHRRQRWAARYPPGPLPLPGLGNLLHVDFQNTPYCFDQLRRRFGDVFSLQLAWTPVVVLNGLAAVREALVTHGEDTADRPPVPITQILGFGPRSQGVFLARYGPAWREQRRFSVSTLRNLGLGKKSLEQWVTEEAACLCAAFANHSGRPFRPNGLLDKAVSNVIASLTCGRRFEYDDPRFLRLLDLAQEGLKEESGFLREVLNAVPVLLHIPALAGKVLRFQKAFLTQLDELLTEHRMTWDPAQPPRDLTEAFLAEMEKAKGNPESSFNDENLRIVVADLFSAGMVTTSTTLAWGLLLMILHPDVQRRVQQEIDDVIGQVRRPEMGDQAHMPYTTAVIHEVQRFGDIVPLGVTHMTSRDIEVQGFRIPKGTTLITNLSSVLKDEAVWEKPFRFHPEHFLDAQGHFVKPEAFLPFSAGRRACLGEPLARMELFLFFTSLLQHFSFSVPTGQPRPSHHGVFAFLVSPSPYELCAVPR
Sequence of Cytochrome P450 2C9 (Homo sapiens) (P11712 whole entry, looked up): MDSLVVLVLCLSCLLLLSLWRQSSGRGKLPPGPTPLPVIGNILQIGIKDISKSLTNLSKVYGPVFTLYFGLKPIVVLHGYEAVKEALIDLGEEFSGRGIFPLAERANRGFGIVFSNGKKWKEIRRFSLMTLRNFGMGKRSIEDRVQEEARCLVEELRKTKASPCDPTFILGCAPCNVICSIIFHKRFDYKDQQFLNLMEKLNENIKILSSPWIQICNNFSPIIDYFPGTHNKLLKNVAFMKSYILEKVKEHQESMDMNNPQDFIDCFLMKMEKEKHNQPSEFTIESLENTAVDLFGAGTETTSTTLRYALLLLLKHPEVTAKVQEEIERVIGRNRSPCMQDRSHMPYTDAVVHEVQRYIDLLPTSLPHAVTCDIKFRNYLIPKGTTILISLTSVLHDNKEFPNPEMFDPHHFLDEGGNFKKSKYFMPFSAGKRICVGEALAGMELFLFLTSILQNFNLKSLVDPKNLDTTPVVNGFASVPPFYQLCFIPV
Sequence of Nuclear receptor subfamily 1 group I member 2 (Homo sapiens) (O75469 whole entry, looked up): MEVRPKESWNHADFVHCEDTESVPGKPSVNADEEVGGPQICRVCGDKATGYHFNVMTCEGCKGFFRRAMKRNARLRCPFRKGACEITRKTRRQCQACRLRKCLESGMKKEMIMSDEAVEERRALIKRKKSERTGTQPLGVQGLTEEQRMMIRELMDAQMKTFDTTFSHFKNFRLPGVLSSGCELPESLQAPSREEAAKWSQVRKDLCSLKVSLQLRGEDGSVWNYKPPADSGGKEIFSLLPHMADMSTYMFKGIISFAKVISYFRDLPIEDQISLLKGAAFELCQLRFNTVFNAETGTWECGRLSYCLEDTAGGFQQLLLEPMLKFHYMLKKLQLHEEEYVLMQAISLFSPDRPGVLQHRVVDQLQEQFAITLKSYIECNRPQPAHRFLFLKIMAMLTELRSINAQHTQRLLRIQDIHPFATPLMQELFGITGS
Sequence of Cytochrome P450 1A2 (Homo sapiens) (P05177 whole entry, looked up): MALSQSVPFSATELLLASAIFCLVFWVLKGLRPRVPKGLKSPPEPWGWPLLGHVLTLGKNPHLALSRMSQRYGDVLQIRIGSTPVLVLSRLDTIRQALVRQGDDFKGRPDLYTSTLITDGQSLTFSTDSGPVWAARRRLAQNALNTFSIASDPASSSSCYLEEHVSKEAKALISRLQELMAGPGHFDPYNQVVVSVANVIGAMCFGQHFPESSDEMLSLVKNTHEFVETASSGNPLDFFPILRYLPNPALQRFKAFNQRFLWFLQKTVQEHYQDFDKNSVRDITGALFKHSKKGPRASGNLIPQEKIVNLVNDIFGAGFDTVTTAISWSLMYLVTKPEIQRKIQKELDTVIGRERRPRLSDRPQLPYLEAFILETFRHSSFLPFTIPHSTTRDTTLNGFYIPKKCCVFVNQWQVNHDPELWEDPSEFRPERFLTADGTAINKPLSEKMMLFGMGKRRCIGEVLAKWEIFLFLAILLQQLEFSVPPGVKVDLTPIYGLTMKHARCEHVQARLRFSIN
Sequence of Cytochrome P450 2C19 (Homo sapiens) (P33261 whole entry, looked up): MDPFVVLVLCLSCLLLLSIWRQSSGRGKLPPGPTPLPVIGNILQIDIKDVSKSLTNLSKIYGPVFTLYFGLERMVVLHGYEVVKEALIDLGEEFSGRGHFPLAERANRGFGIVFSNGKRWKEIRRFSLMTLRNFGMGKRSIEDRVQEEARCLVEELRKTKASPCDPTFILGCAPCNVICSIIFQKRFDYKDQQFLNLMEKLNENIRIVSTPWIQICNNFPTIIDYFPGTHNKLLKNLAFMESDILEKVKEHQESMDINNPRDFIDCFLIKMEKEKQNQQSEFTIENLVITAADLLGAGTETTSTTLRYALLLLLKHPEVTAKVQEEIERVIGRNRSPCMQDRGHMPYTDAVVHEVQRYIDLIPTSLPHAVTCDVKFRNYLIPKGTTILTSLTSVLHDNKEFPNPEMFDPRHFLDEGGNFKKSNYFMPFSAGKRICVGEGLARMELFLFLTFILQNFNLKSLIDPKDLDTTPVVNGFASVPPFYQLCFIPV
Sequence of Voltage-gated inwardly rectifying potassium channel KCNH2 (Homo sapiens) (Q12809 whole entry, looked up): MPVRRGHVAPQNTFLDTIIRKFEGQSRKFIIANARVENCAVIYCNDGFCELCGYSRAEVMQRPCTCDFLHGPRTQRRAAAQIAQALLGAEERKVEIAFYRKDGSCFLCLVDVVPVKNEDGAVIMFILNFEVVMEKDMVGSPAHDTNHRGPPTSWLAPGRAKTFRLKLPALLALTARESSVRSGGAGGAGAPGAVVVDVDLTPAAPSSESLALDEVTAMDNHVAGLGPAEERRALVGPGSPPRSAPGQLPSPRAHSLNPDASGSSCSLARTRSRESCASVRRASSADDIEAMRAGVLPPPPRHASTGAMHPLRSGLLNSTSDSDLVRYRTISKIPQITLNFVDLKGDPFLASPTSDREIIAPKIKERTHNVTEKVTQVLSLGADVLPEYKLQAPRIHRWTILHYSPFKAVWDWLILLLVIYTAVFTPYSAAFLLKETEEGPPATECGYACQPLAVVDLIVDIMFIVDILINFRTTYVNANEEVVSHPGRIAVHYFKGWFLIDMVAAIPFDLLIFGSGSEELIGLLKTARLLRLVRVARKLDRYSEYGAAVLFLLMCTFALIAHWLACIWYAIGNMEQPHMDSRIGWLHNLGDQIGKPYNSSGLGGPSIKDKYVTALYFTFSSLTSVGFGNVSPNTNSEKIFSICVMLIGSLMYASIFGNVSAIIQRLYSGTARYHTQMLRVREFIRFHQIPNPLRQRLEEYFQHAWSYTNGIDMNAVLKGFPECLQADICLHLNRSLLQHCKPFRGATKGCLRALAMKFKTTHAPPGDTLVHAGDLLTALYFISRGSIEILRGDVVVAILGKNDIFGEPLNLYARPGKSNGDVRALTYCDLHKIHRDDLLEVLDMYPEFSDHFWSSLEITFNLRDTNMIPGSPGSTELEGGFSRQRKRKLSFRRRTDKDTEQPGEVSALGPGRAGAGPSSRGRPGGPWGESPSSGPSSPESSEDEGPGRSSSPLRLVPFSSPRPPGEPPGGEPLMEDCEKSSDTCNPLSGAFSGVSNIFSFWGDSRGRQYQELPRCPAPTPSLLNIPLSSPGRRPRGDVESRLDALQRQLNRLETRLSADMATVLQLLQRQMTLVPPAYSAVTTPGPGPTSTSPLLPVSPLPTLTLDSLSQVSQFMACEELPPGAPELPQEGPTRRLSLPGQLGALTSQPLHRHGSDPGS
Sequence of Nuclear receptor subfamily 1 group I member 2 (Rattus norvegicus) (Q9R1A7 whole entry, looked up): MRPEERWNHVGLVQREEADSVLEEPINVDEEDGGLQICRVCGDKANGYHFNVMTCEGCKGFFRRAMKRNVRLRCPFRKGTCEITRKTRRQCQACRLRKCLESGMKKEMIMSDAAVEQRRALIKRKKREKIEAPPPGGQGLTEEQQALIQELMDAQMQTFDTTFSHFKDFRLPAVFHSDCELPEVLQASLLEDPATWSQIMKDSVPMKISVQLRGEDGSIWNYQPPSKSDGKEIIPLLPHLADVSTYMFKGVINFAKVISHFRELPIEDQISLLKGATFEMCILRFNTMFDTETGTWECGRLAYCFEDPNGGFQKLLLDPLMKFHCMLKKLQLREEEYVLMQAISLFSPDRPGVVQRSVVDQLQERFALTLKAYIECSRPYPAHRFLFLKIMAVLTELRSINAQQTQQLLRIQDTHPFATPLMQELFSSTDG

Consider `O=S(=O)(O)c1cc(O)ccc1O`, for which the compound was called inactive in test [1], in test [2], in test [3], in test [4] and in [6]. The Potency result in test [5], in test [7], in [8] and in test [9] was “inactive” in each case.

Take `CC(C)C(=O)c1ccccc1`: the compound was classed as inactive in test [1], in test [2], in test [3], in test [4], in [6] and in test [10]. Also, the Potency result in [5], in test [7], in [11], in test [12], in [13] and in [14] was “inactive” throughout. Further, the Potency result in test [9] and in test [15] was “inactive” in each case.

In the case of `CCC(=O)c1ccc(O)cc1`, the compound was classed as inactive in [1], in test [2], in [3], in test [4], in test [6] and in test [10]. For the same compound, the Potency result in test [5], in test [7], in test [11], in test [12], in test [13] and in [14] was “inactive” in each case. Further, the Potency result in [9] and in test [15] was “inactive” throughout.

In the case of `NC(Cc1c[nH]c2ccccc12)C(=O)O` (stereo not given), the call in test [1], in [2], in test [3], in test [4] and in [6] was inactive. The Potency entry in test [5], in test [7], in test [8], in test [11] and in [9] was “inactive” throughout. The Potency is 17.5 µM (active) in test [12] and 24.7 µM (active) in test [13].

On to `COc1cc([N+](=O)[O-])ccc1N`, for which the compound was classed as inactive in [1], in [2], in test [3], in test [4], in test [6] and in test [10]. The Potency in test [5] is 61.1 µM (active); in [7] it was 54.5 µM (active); in [16] it was 22.4 µM (active). Further, the Potency result in [12], in test [13], in test [14] and in [9] was “inactive” in each case.

As to `NS(=O)(=O)c1cc2c(cc1Cl)NC(C(Cl)Cl)NS2(=O)=O` (stereo not given), the call in test [1], in test [2], in test [3], in test [4], in [6] and in test [18] was inactive. The Potency entry in [5], in [7], in test [11], in test [19], in test [12] and in [14] was “inactive” each time. The Potency entry in test [16], in [9] and in [15] was “inactive” throughout. For the same compound, the max activation in [17] is 3.75%.

Turning to `CCN(CC)C(=O)C1CN2CCc3cc(OC)c(OC)cc3C2CC1OC(C)=O` (stereo not given), the outcome in test [1], in [2], in [3], in test [4], in [6] and in [10] was inactive. Moreover, the Potency result in [5], in test [7], in test [11], in test [13], in [16] and in [9] was “inactive” each time.

`O=C1c2ccccc2-c2ccccc21`: the compound was called inactive in test [1], in test [2], in test [3], in test [4] and in test [6]. Further, the Potency entry in test [5], in test [7], in test [8], in test [11], in test [12] and in test [9] was “inactive” each time. Besides, the Potency result in [15] was “inactive”. Further, the values for the Potency in test [13], in [14] and in test [16] were 57.9 µM (active), 65 µM (active) and 0.58 µM (active), respectively.

Take `CCC(C)N` (stereo not given): the compound was classed as inactive in [1], in test [2], in test [3], in test [4] and in test [6]. Moreover, the Potency result in test [5], in test [7], in test [8], in test [11], in [12] and in test [13] was “inactive” each time. The Potency entry in test [16], in [9] and in test [15] was “inactive” throughout.

Turning to `CCOc1ccc(NC(=O)OC(C)C)cc1OCC`, the result in [1], in test [2], in test [3], in [4] and in test [6] was inactive. Further, the Potency result in test [5], in test [7], in test [8], in test [14], in [9] and in test [15] was “inactive” throughout. The values for the Potency in test [11], in test [13] and in test [16] were 48.6 µM (active), 71 µM (active) and 5.03 µM (active), respectively.

Take `O=CN1CCOCC1`: the call in test [1], in [2], in [3], in test [4] and in [6] was inactive. The Potency result in test [5], in test [7], in test [8], in test [11], in [12] and in test [13] was “inactive” throughout. The Potency result in test [14], in [9] and in test [15] was “inactive” throughout. Besides, the Potency in [16] was 44.8 µM (active).

Regarding `CCCOC(=O)CCCCC(=O)OCCC`, the compound was called inactive in test [1], in test [2], in test [3], in [4] and in test [6]. Also, the Potency result in [5], in test [7], in test [8], in [11], in test [12] and in test [9] was “inactive” in each case. Moreover, the Potency in test [13] is 20 µM (active); in [16] it was 22.4 µM (active).

As for `FC(F)(F)/C(=N\OCC1OCCO1)c1ccc(Cl)cc1`, the compound was classed as inactive in test [1], in test [2], in test [3], in test [4] and in test [6]. Also, the Potency result in test [5], in [7], in test [11], in [12], in [9] and in [15] was “inactive” in each case. For the same compound, the Potency in test [13] was 1.59 µM (active); in test [14], 31.7 µM (active); in test [16] it was 2.24 µM (active).
